# Tests used:
# [1] = molecular target: T1, Inhibitor of nuclear factor kappa-B kinase subunit epsilon (Homo sapiens) (UniProt Q14164); conditions: at 1 µM;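 also: reported values are averaged percent inhibition figures against human IKKε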
# T1 sequence (whole entry): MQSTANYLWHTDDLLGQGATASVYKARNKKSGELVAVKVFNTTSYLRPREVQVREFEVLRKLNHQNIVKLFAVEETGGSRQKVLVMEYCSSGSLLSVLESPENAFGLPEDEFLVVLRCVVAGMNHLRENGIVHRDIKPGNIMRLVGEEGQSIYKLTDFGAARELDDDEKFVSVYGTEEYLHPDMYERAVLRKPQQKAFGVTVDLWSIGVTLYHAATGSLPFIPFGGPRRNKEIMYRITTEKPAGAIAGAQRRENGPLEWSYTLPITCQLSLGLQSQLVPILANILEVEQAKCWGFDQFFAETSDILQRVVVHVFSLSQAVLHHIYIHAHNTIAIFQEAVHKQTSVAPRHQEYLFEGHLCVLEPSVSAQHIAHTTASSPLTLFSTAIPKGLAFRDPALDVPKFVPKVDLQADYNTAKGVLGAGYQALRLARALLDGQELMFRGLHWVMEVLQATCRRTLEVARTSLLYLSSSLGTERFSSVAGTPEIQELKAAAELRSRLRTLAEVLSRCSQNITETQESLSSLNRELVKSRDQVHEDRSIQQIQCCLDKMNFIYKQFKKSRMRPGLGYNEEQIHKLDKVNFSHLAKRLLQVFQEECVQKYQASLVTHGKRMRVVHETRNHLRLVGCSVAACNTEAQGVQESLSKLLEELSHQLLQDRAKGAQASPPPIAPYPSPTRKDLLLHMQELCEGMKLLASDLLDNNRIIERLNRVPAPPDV
# [2] = molecular target: T2, Serine/threonine-protein kinase Nek1 (Homo sapiens) (UniProt Q96PY6); conditions: at 0.1 µM
# T2 sequence (whole entry): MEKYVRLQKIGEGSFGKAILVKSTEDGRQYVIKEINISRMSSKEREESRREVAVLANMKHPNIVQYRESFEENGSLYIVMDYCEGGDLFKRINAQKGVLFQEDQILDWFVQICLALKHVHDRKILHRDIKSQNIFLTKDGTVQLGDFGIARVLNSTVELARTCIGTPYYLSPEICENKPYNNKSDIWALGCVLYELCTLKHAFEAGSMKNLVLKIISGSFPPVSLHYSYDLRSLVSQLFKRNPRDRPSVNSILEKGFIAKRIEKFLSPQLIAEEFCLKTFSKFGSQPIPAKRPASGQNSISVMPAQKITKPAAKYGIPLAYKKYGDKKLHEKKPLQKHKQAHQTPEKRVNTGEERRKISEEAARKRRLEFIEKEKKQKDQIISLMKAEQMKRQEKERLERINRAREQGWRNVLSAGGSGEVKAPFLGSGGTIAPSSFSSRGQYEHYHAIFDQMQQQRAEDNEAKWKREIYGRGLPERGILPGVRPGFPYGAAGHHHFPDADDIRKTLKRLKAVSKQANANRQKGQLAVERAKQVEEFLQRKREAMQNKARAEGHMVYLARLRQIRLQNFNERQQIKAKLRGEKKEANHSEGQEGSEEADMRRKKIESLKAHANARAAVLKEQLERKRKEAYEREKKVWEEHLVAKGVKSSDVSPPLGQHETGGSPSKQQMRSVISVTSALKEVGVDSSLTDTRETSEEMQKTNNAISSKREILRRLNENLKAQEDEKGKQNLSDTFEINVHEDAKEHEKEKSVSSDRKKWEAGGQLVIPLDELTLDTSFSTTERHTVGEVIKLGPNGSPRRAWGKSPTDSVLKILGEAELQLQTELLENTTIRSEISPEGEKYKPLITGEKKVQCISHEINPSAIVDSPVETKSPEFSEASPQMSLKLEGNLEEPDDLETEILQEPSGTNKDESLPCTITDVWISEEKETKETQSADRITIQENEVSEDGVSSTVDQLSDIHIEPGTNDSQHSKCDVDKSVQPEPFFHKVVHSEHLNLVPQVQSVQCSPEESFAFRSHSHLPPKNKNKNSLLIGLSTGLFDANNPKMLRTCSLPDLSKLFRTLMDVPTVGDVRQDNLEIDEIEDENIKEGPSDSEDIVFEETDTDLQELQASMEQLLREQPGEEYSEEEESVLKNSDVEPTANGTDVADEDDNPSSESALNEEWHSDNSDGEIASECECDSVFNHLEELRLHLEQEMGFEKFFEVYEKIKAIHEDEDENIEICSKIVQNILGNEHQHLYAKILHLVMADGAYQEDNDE
# [3] = molecular target: T2, Serine/threonine-protein kinase Nek1 (Homo sapiens); conditions: at 1 µM
# [4] = molecular target: T3, Serine/threonine-protein kinase Nek2 (Homo sapiens) (UniProt P51955); conditions: at 0.1 µM
# T3 sequence (whole entry): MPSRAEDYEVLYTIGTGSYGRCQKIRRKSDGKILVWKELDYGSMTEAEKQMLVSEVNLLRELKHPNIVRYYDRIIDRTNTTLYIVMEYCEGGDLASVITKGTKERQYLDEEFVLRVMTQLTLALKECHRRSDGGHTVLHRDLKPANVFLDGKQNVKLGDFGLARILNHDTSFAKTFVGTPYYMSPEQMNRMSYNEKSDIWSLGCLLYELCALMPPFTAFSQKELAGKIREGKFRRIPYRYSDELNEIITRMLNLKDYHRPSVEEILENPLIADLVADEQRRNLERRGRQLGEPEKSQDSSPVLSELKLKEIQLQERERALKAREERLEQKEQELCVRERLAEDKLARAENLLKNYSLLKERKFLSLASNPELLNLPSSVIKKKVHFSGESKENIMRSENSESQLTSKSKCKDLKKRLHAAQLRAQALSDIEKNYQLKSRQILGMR
# [5] = molecular target: T3, Serine/threonine-protein kinase Nek2 (Homo sapiens); conditions: at 1 µM
# [6] = molecular target: Serine/threonine-protein kinase Nek6 (Homo sapiens) (UniProt Q9HC98); conditions: at 0.1 µM
# Sequence of Serine/threonine-protein kinase Nek6 (Homo sapiens) (Q9HC98 whole entry): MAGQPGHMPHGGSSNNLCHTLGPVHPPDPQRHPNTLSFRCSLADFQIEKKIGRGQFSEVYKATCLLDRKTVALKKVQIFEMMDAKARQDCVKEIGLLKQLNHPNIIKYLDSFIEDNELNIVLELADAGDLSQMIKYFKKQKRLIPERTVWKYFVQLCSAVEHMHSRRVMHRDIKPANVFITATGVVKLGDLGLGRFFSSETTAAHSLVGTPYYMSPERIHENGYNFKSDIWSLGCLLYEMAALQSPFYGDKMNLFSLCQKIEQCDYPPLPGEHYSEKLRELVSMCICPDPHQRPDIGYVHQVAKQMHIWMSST
# [7] = molecular target: Serine/threonine-protein kinase Nek6 (Homo sapiens) (UniProt Q9HC98); conditions: at 1 µM
# [8] = molecular target: Serine/threonine-protein kinase Nek7 (Homo sapiens) (UniProt Q8TDX7); conditions: at 0.1 µM
# Sequence of Serine/threonine-protein kinase Nek7 (Homo sapiens) (Q8TDX7 whole entry, looked up): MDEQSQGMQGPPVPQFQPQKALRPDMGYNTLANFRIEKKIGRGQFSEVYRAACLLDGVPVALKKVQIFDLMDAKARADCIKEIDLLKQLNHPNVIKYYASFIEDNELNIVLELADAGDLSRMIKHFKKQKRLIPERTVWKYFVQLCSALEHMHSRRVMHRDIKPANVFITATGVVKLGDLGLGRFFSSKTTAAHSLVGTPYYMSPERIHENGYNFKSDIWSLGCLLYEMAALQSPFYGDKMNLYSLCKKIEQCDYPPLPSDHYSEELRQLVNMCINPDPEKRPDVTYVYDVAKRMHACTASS
# [9] = molecular target: Serine/threonine-protein kinase Nek7 (Homo sapiens) (UniProt Q8TDX7); conditions: at 1 µM
# [10] = molecular target: T4, Serine/threonine-protein kinase Nek9 (Homo sapiens) (UniProt Q8TD19); conditions: at 0.1 µM
# T4 sequence (whole entry): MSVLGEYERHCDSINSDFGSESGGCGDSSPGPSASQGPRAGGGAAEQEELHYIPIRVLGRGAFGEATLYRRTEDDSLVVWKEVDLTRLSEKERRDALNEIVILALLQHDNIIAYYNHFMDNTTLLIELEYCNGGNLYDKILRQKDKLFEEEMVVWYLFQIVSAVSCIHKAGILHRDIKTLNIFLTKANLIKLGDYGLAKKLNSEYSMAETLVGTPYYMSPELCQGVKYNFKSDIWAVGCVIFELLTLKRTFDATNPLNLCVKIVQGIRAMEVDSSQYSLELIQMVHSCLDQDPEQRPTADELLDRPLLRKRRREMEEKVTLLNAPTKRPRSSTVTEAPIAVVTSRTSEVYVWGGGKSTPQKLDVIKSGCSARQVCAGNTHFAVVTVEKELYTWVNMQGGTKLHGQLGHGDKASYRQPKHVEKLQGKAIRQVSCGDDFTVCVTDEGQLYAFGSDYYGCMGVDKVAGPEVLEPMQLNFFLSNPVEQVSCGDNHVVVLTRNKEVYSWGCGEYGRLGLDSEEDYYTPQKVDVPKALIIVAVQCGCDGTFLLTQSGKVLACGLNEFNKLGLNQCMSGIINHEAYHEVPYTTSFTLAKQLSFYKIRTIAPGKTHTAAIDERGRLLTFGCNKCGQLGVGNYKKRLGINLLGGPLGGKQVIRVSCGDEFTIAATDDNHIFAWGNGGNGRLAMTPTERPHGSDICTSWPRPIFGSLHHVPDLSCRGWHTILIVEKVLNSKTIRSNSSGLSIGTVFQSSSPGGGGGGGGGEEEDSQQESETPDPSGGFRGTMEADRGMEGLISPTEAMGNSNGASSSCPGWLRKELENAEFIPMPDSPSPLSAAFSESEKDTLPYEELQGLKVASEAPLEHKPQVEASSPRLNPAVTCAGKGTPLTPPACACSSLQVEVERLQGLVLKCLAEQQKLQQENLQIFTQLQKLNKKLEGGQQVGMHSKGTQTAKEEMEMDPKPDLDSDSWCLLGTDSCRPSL
# [11] = molecular target: T4, Serine/threonine-protein kinase Nek9 (Homo sapiens); conditions: at 1 µM
# [12] = molecular target: Serine/threonine-protein kinase PLK1 (Homo sapiens) (UniProt P53350); conditions: at 0.1 µM
# Sequence of Serine/threonine-protein kinase PLK1 (Homo sapiens) (P53350 whole entry): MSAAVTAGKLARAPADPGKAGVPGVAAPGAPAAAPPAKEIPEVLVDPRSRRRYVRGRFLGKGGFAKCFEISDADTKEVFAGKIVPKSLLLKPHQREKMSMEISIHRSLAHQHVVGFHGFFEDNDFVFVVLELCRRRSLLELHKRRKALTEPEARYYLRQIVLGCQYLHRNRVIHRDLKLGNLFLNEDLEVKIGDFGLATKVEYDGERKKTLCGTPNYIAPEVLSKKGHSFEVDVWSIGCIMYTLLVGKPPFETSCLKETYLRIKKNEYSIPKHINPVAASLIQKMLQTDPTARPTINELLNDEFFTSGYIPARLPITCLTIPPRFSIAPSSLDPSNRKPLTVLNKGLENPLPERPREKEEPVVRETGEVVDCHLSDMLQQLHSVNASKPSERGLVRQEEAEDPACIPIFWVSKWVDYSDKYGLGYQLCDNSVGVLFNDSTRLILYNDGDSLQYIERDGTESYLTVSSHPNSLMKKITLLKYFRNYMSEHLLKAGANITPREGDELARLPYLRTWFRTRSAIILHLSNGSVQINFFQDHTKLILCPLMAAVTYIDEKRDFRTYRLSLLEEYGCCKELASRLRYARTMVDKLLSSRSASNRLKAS
# [13] = molecular target: Serine/threonine-protein kinase PLK1 (Homo sapiens) (UniProt P53350); conditions: at 1 µM
# [14] = molecular target: T5, Dual specificity protein kinase TTK (Homo sapiens) (UniProt P33981); conditions: at 0.1 µM
# T5 sequence (whole entry): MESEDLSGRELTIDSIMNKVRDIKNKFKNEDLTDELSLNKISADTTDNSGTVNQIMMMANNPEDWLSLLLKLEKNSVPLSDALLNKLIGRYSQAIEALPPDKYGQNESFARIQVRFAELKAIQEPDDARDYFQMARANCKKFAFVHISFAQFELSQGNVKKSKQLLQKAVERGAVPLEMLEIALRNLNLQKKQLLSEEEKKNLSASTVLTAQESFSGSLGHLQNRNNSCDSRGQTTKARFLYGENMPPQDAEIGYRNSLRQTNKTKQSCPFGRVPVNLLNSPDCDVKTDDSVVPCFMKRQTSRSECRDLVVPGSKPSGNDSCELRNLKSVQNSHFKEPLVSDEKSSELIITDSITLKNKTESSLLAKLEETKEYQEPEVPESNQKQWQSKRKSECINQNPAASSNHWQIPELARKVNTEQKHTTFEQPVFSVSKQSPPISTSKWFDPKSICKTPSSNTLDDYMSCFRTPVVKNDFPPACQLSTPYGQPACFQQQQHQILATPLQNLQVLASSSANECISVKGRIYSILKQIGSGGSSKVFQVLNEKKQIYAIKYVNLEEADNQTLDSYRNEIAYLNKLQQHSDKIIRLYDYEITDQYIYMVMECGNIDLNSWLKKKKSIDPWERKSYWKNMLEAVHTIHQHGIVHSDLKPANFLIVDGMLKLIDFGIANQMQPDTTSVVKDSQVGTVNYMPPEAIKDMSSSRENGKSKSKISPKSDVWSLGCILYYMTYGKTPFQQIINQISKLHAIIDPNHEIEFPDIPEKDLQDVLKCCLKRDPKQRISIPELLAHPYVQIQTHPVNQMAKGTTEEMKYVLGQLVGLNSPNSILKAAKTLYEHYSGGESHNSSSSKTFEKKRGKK
# [15] = test system: T6, Receptor-type tyrosine-protein kinase FLT3 (Homo sapiens), P36888 [D835Y]; conditions: at 1 µM
# T6 sequence (whole entry): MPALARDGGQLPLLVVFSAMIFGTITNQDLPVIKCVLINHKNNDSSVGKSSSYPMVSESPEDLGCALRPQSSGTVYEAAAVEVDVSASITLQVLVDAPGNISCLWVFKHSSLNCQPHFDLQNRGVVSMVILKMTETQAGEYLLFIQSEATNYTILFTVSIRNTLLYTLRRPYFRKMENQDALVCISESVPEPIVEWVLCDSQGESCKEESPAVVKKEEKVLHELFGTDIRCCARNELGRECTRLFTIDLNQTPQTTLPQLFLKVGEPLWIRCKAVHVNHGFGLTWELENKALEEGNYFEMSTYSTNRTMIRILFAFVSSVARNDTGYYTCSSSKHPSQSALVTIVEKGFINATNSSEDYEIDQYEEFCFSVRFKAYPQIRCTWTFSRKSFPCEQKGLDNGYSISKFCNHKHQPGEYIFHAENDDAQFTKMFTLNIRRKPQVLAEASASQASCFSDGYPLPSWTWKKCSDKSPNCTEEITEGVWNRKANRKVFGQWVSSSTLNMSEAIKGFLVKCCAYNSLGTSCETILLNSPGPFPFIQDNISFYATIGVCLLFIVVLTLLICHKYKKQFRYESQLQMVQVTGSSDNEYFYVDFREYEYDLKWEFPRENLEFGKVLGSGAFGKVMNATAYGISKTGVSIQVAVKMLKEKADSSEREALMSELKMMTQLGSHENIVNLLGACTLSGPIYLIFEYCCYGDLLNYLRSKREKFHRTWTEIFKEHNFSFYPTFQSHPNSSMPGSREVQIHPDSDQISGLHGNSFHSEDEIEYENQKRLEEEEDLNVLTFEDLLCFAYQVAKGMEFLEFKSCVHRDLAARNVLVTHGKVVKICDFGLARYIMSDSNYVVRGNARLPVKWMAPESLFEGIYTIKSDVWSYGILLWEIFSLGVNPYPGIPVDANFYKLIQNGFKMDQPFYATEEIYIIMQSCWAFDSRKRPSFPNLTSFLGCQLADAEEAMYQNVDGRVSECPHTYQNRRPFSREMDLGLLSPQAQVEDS
# [16] = molecular target: Vascular endothelial growth factor receptor 3 (Homo sapiens) (UniProt P35916); conditions: at 0.1 µM
# Sequence of Vascular endothelial growth factor receptor 3 (Homo sapiens) (P35916 whole entry): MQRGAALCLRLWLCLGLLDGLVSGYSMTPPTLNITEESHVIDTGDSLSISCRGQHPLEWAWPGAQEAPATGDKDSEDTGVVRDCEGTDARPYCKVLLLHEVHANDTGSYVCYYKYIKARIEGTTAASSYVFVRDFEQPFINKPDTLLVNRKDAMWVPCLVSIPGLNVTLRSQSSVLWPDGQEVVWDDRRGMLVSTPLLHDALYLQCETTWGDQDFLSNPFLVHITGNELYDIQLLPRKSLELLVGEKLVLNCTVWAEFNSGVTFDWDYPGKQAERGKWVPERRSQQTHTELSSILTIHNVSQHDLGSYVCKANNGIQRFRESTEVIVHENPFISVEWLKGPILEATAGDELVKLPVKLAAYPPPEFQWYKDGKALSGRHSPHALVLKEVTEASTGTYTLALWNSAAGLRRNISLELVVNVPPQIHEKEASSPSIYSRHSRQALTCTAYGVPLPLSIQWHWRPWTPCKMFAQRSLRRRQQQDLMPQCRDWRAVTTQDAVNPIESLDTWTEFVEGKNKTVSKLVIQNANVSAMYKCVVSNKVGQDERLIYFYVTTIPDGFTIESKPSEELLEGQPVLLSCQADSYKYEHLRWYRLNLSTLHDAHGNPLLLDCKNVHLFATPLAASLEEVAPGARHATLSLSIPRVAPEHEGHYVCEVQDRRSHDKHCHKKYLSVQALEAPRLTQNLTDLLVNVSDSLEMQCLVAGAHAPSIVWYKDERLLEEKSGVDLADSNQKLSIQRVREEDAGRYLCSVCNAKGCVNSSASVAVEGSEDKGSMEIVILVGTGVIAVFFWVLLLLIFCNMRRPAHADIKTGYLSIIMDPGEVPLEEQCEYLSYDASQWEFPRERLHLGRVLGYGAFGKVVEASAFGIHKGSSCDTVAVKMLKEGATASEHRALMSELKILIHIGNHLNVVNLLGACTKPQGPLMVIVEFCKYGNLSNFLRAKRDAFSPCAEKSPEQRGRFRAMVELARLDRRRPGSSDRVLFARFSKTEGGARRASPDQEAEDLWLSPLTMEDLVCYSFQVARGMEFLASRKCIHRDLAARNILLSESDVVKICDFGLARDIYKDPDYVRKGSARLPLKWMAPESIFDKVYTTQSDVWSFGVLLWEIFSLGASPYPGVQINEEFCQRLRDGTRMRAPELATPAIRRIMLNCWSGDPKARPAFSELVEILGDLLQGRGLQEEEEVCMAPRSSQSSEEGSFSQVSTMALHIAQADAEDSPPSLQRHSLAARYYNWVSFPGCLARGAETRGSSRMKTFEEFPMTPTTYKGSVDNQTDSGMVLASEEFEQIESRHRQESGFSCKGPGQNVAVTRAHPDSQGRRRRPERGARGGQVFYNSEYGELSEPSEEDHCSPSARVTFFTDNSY
# [17] = molecular target: Vascular endothelial growth factor receptor 3 (Homo sapiens) (UniProt P35916); conditions: at 1 µM
# [18] = molecular target: Macrophage colony-stimulating factor 1 receptor (Homo sapiens) (UniProt P07333); conditions: at 0.1 µM
# Sequence of Macrophage colony-stimulating factor 1 receptor (Homo sapiens) (P07333 whole entry): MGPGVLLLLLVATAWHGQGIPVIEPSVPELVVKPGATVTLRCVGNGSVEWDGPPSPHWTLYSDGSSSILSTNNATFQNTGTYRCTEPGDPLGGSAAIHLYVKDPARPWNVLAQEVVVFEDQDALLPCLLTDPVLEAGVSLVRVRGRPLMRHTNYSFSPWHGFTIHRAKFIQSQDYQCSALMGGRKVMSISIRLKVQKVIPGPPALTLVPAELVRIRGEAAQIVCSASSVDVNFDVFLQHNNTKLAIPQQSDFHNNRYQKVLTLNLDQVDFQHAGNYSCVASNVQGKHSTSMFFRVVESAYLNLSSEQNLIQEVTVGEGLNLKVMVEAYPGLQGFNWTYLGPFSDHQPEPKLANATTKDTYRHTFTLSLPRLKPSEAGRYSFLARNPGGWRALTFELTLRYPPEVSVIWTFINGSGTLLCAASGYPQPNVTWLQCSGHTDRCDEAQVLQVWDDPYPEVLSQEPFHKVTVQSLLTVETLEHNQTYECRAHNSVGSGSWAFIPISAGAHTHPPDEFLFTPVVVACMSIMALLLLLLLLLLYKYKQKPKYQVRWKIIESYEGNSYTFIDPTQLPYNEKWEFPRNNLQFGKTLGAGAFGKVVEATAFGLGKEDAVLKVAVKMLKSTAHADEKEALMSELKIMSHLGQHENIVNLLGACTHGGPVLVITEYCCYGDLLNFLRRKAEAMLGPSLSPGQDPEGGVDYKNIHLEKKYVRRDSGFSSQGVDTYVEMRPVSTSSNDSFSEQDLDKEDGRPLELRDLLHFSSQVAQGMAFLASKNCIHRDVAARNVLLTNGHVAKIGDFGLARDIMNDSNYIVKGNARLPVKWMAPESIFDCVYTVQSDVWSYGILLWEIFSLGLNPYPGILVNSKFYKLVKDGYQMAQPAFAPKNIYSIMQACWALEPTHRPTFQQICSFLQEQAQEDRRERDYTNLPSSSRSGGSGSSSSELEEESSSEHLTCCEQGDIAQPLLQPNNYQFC
# [19] = molecular target: Macrophage colony-stimulating factor 1 receptor (Homo sapiens) (UniProt P07333); conditions: at 1 µM
# [20] = molecular target: Tyrosine-protein kinase Fyn (Homo sapiens) (UniProt P06241); conditions: at 0.1 µM
# Sequence of Tyrosine-protein kinase Fyn (Homo sapiens) (P06241 2-537 limits assumed): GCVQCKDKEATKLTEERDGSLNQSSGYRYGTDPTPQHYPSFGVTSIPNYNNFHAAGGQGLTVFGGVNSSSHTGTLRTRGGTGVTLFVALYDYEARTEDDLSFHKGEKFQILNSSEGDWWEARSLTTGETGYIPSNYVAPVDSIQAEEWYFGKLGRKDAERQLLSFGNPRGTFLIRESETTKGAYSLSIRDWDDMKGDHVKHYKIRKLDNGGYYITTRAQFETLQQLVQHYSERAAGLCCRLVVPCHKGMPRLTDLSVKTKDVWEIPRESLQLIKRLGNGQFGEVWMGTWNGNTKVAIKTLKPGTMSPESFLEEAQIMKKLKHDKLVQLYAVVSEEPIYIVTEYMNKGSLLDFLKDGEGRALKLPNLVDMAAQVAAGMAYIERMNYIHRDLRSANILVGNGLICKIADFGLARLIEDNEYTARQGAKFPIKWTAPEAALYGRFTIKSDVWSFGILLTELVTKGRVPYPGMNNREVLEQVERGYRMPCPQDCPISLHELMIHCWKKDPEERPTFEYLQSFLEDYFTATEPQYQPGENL
SMILES,inhibition [1] [%],inhibition [2] [%],inhibition [3] [%],inhibition [4] [%],inhibition [5] [%],inhibition [6] [%],inhibition [7] [%],inhibition [8] [%],inhibition [9] [%],inhibition [10] [%],inhibition [11] [%],inhibition [12] [%],inhibition [13] [%],inhibition [14] [%],inhibition [15] [%],inhibition [16] [%],inhibition [17] [%],inhibition [18] [%],inhibition [19] [%],inhibition [20] [%]
CCn1c(-c2nonc2N)nc2cnc(Oc3cccc(NC(=O)c4ccc(N(C)C)cc4)c3)cc21,14.1,1.17,4.28,2.85,1.24,0.89,2.25,3.09,1.46,7.55,5.29,1.86,1.97,3.52,0.83,0.61,2.01,-0.02,0.23,1.66
CN1CCC(n2cnc(-c3ccc(F)cc3)c2-c2ccnc(Nc3ccccc3)n2)CC1,6.75,1.95,2.29,2.54,3.52,4.42,3.58,2.94,2.65,5.58,10.1,6.81,2.65,9.56,2.38,0.02,1.32,-1.19,4.11,0.05
NC(=O)c1sc(-n2cnc3ccc(C(F)(F)F)cc32)cc1OCc1ccccc1Br,6.28,3,3.1,4.34,5.43,3.44,3.3,5.57,3.81,8.05,28.9,81.4,94.3,8.68,5.89,-1.7,3.99,0.91,3.49,2.36
COc1ccc(-c2nn3ncccc3c2-c2ccnc(Nc3ccc4c(c3)OCCO4)n2)cc1,-0.27,0.11,2.9,-0.55,3.9,-0.41,0.26,2.18,1.38,6.4,8.39,2.68,2.45,4.08,0.07,8.62,56.4,19.6,66.8,5.65

# Reference: ChEMBL document CHEMBL1961873, “Compounds: GSK PKIS; Assays: Nanosyn kinase panel” (2012)
